Source: PubChem BioAssay AID463075 (University of Pittsburgh Molecular Library Screening Center, 2010)
“And” between values parts separate entries of the source, which are not always exact repeats. Equal values may be shown once. Hit rate of the full screen: of about 220,000 compounds, about 150 (0.068%) were called active. Shown is part of a subset that was picked to be rich in actives. A number with no mark means an inactive call.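 How the source made its calls: active means activation, meaning protection from cell death, of at least 50% relative to plate controls; inactive means activation below 50%.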

Assay: inhibitors of TNF-alpha triggered necroptosis, primary screen, cell-based, Jurkat FADD-/-, single concentration (AID 463075);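 further: necroptosis triggered by 40 ng/mL TNF-alpha added together with compound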
Conditions: Jurkat FADD-/- TNF necroptosis rescue, ATP luminescence, 24 h; at 10 µM; stronger effect = higher value; 0 = TNF only, 100 = no-TNF cells

Row | Compound | activation (protection from cell death)
1 | O=C(NCCCCCCCCCNC(=O)C(F)(F)F)C(F)(F)F | -0.812%
2 | COC(=O)COc1cccc2c(=O)n(CC(=O)NCc3ccccc3)ccc12 | -12.7%
3 | CCCN(CC(=O)Nc1ccc(C(N)=O)cc1)CC(=O)Nc1ccccc1C | 8.38%
4 | O=C(CCc1ccccc1)Nc1ncc([N+](=O)[O-])s1 | 9.81%
5 | O=C1CC(c2ccccc2)C(=O)N1c1cccc(O)c1 (configuration not stated) | 52% (active)
6 | O=C(NC(=S)Nc1cccc(-c2ccc(CO)o2)c1)c1cccs1 | -0.171%
7 | O=C1OCC2=C1C(c1ccccc1)CC(=O)N2c1cccc(F)c1 (configuration not stated) | -0.757%
8 | CCc1ccccc1NC(=O)CN(c1ccc(OC)cc1OC)S(=O)(=O)c1ccccc1[N+](=O)[O-] | 0.342%
9 | COC(=O)C1CCN(CC(N)=O)CC1 | 1.78%
10 | O=S(=O)([N-]c1nc2ccccc2nc1-[n+]1ccc(Cc2ccccc2)cc1)c1ccc(Br)s1 | -3.84%
11 | CN1C(C)(C)CC(NC(=O)CCC(=O)NC2CC(C)(C)N(C)C(C)(C)C2)CC1(C)C | 0.679%
12 | Cc1cc(=O)oc2cc(OCC3CC(c4ccccc4Cl)=NO3)ccc12 (configuration not stated) | -15.7%
13 | Cc1nc2ccccc2nc(=O)c1NNc1ccc([N+](=O)[O-])cc1 | 3.59%
14 | C=CCNC(=O)c1sc(SC)cc1-c1ccc(Cl)cc1 | -2.68%
15 | CCN=c1sc(C(=O)Nc2ccccc2)c(C)n1CC | 1.57%
16 | c1ccc(C2c3[nH]c4ccccc4c3CCN2Cc2cccn2-c2cccnc2)nc1 (configuration not stated) | -0.81%
17 | CCOC(=O)C(=O)C1C(=O)Nc2ccccc21 (configuration not stated) | -0.27%
18 | CCNc1nc(NCC)nc(N/N=C/c2ccc(O)c(OC)c2)n1 | 22.3%
19 | CC1CCc2c(nc3ncnn3c2Nc2ccc(OC(F)(F)F)cc2)C1 (configuration not stated) | -5.14%
20 | O=c1cc(N2CCCCC2)c(-c2ccccc2)nn1Cc1cccc(F)c1 | -0.813%
21 | Cc1ccc(NC(=O)c2ccc(Oc3ncccn3)cc2)cc1 | -0.146%
22 | Cc1nnsc1C(=O)NCc1c(F)cccc1Cl | 72.6% (active)

Row | Compound | activation (protection from cell death)
23 | O=C(c1cccnc1)N(c1cc2sc(=O)oc2c2ccccc12)S(=O)(=O)c1ccccc1 | -6.46%
24 | CCn1cc(C(=O)Nc2cc(C)ccc2C)c(=O)c2ccc(C)nc21 | 0.491%
25 | CCOC(=O)CN(C(=O)COc1nc(-c2ccccc2)cc(C)c1C#N)c1ccc(F)cc1 | 0.588%
26 | COc1cc2nc(Cl)nc(NCCO)c2cc1OC | -0.0465%
27 | Cc1nnsc1C(=O)Nc1cccc(Cl)c1C | 5.62%
28 | CCn1c(SCC(=O)Nc2sc(C)c(C)c2C#N)nnc1C1CC1 | 4.46%
29 | COc1ccccc1CNC(=O)CN1CCC(n2cnc3cc(F)ccc32)CC1 | 4.48%
30 | COC(=O)CCNC(=O)c1ccc2[nH]c(C)c(C)c2c1 | -0.237%
31 | COc1ccccc1C(=O)CSc1cccc[n+]1[O-] | -0.693%
32 | Cc1cccc(NC(=O)c2nc[nH]c2C(=O)NCC(=O)OCc2ccccc2)c1 | -9.45%
33 | Cc1nnc(Nc2ccccc2F)s1 | 0.78%
34 | CCOC(=O)C1=C(c2ccccc2)NC(=S)NC1c1ccc(Cl)cc1 (configuration not stated) | -2.28%
35 | C=C1C2C[C@H](O)C(C)(C)[C@@]2(O)[C@H](O)C[C@]23C[C@@](C)(O)[C@H](CC[C@H]12)[C@H]3O (some centres not stated) | 1.07%
36 | CCOc1cccc(C(=O)Nc2cnn(Cc3ccccc3)c2)c1 | -1.07%
37 | CCN(C(=O)COc1cccnc1[N+](=O)[O-])C1CCS(=O)(=O)C1 (configuration not stated) | 0.598%
38 | C=CCn1c(P(C)(=O)O)nc2ccccc21 | 1.54% and 0.149%
39 | N#Cc1c(-c2ccc(Cl)cc2)c2c([nH]c1=S)CCCC2 | -2.48%
40 | O=[N+]([O-])c1ccc(N/N=C2/CCCCC2c2ccccn2)c([N+](=O)[O-])c1 (configuration not stated) | 2.74%
41 | CC(=O)Nc1nc2c(s1)C(=O)NCC(C)(C)C2 | 0.16%
42 | O=C(O)c1ccccc1-c1ccccc1C(=O)NCc1cccnc1 | 0.395%
43 | CCN(Cc1ccncc1)C(=O)c1cccc(S(=O)(=O)N2CCOCC2)c1 | 0.919%
44 | COc1ccc(S(=O)(=O)N2CCN(C(=O)c3cc(C)oc3C)CC2)cc1 | 2.28%

Row | Compound | activation (protection from cell death)
45 | CCOC(=O)c1c(CC(C)C)csc1/N=C/C1=C(O)CCCC1=O | 2.28%
46 | CN(C)Cc1ccc(F)cc1Sc1cc(Cl)ccc1Cl | 0.603%
47 | CN(C)c1ccc(-n2cccc2/C=N/n2cnnc2)cc1 | 1.75%
48 | CCCCCCC12CCC(C(=O)O)(CC1)CC2 | -1.53%
49 | O=C(O)c1n[nH]nc1-c1ccccc1 | -0.36%
50 | CCCCS(=O)c1snnc1C (configuration not stated) | -0.406%
51 | COc1ccc(C(=S)Nc2ccccc2)cc1 | -4.07%
52 | CC1COc2ccccc2N1S(=O)(=O)c1ccccc1 (configuration not stated) | -0.217%
53 | Cc1cccc(N=Nc2c(O)[nH]c3ccc(F)cc23)c1 | 1.19%
54 | COc1ccc(-c2ccc(CCC(=O)O)n2-c2ccc(O)cc2)cc1 | 0.347%
55 | O=C(c1ccc(S(=O)(=O)c2ccccc2)cc1)N1CCCCCC1 | 1.36%
56 | CC(C)(C)C(=O)N1CCC[C@@]1(CO)C(=O)O | 1.03%
57 | Cc1ccccc1-n1nc(C)c2c1N=C1C(Cl)=CC(Cl)=CN1C2c1ccc(C(=O)O)cc1 (configuration not stated) | 1.37%
58 | COc1ccc(Cl)cc1NC(=O)[C@@H]1CCCN1C(=O)c1cccs1 | 2.67%
59 | CCOc1ccccc1NC(=O)C12CC3CC(C1)CC(c1ccc(C)cc1)(C3)C2 | -1.89%
60 | COc1ccc(NC(=O)C2=C(C)NC(=O)NC2c2ccccc2[N+](=O)[O-])cc1 (configuration not stated) | 0.73%
61 | Cc1ccc(S(=O)(=O)/N=C(/NC(=S)Nc2c(C)n(C)n(-c3ccccc3)c2=O)c2ccccc2)cc1 | 0.616%
62 | Cc1nonc1C(=O)N/N=C/c1ccc(O)cc1 | 1.53%
63 | CNC(=O)c1nnc(Cc2ccc(Cl)cc2)o1 | 5.11%
64 | CCOC(=O)C1=NN(c2ccc(Cl)cc2)/C(=C/C2=NCCc3cc(OC)c(OC)cc32)S1 | -2.32%
65 | Cc1cc(C(=O)OCC(=O)Nc2ccc(F)c(F)c2)c(C)o1 | 3.31%
66 | CC(C)c1nc(CNC(=O)CC2C(=O)NCCN2Cc2ccoc2)cs1 (configuration not stated) | -0.307%

Row | Compound | activation (protection from cell death)
67 | CCOC(=O)c1cc(Sc2ccccc2N)cc(C(=O)OCC)n1 | 0.0548%
68 | CCc1cccc(CC)c1NC(=S)Nc1ccc2cn[nH]c2c1 | -5.25%
69 | COc1cc(OC)cc(/C(N)=N/O)c1 | 4.62%
70 | Cc1n[nH]c(=O)nc1N/N=C/c1cccs1 | -6.4%
71 | O=C(CCCOc1ccc(Cl)cc1Cl)NNC(=O)C1CCC1 | 3.99%
72 | Cc1c([N+](=O)[O-])c(N)nn1C | 0.221%
73 | O=C(N/N=C1\CCSC1)c1cc(Cl)ccc1O | -0.00524%
74 | CCCCN(C)CCNC(=O)CSCc1ccc(C)cc1 | 1.41%
75 | CN(C(=O)c1c(Cl)cnn1C)C12CC3CC(CC(C3)C1)C2 | -0.801%
76 | COc1ccc(-n2c(C)nc3c(cnn3-c3ccccc3)c2=O)cc1 | -4.93%
77 | CCOC(=O)CNC(=O)N1c2ccccc2Sc2ccccc21 | -1.84%
78 | C/C(CC(C)C)=N\Oc1nc(C)cc(C)n1 | 1.02%
79 | COc1ccc(NC(=O)c2sccc2SCC#N)cc1 | -2.27%
80 | Cc1nnsc1C(=O)N/N=C/c1ccccc1Cl | 3.7%
81 | Cc1nc(-c2ccccc2)cn2c1nc1ccccc12 | 0.981%
82 | CN(C)CCCn1c(SCCN2C(=O)c3ccccc3C2=O)nc2ccccc2c1=O | 0.858%
83 | Cc1ccc(S(=O)(=O)N2CCN(CC(=O)N/N=C/c3cc([N+](=O)[O-])ccc3Cl)CC2)cc1 | 4.63%
84 | Cc1ccc(S(=O)(=O)NCCc2nnc3ccc(SCc4cccnc4)nn23)cc1 | -0.101%
85 | COC(=O)c1ccc(CN(c2ccccc2OC)S(=O)(=O)c2cccs2)o1 | 0.0719%
86 | O=C(NC(Cc1c[nH]c2ccccc12)C(=O)N/N=C/c1ccc(Br)cc1)c1cccs1 (configuration not stated) | -2.26%
87 | CCN(CC)C(=O)CSc1nnc(CNc2ccc(F)cc2)n1Cc1ccco1 | 0.256%
